For this experiment, the system named is Trichuris muris adult worms. Kind of experiment: mean motility score (Paragon pixel variance) of adult worms (arbitrary units); higher = more motile worms, i.e. less anthelmintic effect; extreme values may be limits of the assay. The note with it: 100 µM; 24 h. Here is the method:
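Primary ex vivo screen of 409 approved drugs against adult Trichuris muris worms: one worm per well in RPMI-1640 with penicillin/streptomycin, 100 µM drug in 1% DMSO, 37 °C, 5% CO2 for 24 h. Motility was recorded with INVAPP (200-frame movies) and scored with the Paragon pixel-variance algorithm. Values are means of triplicate wells run on three occasions; levamisole was the positive control and DMSO the negative control.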
`CN(C)[C@@H]1C(O)=C(C(N)=O)C(=O)[C@@]2(O)C(O)=C3C(=O)c4c(O)cccc4[C@@](C)(O)[C@H]3[C@H](O)[C@@H]12` [oxytetracycline] showed a mean motility score of 2120.
With `CCCCc1oc2ccccc2c1C(=O)c1cc(I)c(OCCN(CC)CC)c(I)c1` [amiodarone] the figure was 2080; with `NC(=O)CC[C@H](N)C(=O)O` [glutamine], 3380.
`CC(C)O` [isopropyl alcohol] came in with a mean motility score of 2760.
Next, `Cl.Clc1ccccc1CN1CCc2sccc2C1` [ticlopidine hydrochloride]: 663.
Take `N=C(N)NCCN1CCCCCCC1.N=C(N)NCCN1CCCCCCC1.O=S(=O)(O)O` [guanethidine sulfate]: the mean motility score was 2380.
`CC(C)(Oc1ccc(C2CC2(Cl)Cl)cc1)C(=O)O` (stereo not given) [ciprofibrate] had a mean motility score of 2070.
In turn, `COc1nc(C)nc(Cl)c1NC1=NCCN1` [moxonidine] came in with a mean motility score of 3500.
`CCOC(=O)[C@H](CCc1ccccc1)N[C@H]1CCc2ccccc2N(CC(=O)O)C1=O.Cl` [benazepril hydrochloride] returned a mean motility score of 2030.
Next, `COc1ccc2c(c1)c(CC(=O)O)c(C)n2C(=O)c1ccc(Cl)cc1` [indomethacin]: 2460.
Molecule `O=C(NCCO[N+](=O)[O-])c1cccnc1` [nicorandil] registered a mean motility score of 2790.
For the molecule `CC1(C)O[C@@H]2C[C@H]3[C@@H]4C[C@H](F)C5=CC(=O)C=C[C@]5(C)[C@@]4(F)[C@@H](O)C[C@]3(C)[C@]2(C(=O)CO)O1` [fluocinolone acetonide], the mean motility score was found to be 2800.
With `N[C@@H]1CONC1=O` [cycloserine], the mean motility score was 3930.
The molecule `COc1ccc(C(Cl)=C(c2ccc(OC)cc2)c2ccc(OC)cc2)cc1` [chlorotrianisene] displayed a mean motility score of 2530.
With `CNCC[C@H](Oc1cccc2ccccc12)c1cccs1.Cl` [duloxetine hydrochloride] the figure was 2.67; with `CN/C(=C\[N+](=O)[O-])NCCSCc1csc(CN(C)C)n1` [nizatidine], 3800; with `CC1=C(/C=C/C(C)=C/C=C/C(C)=C/CO)C(C)(C)CCC1` [retinol], 2970.
With `Nc1cc(C(F)(F)F)c(-c2cc(N3CCOCC3)nc(N3CCOCC3)n2)cn1` [buparlisib] the figure was 3960; with `CN1CCCN=C1COC(=O)C(O)(c1ccccc1)C1CCCCC1.Cl` (stereo not given) [oxyphencyclimine hydrochloride], 3070.
The molecule `CC(C)C(=O)Nc1ccc([N+](=O)[O-])c(C(F)(F)F)c1` [flutamide] displayed a mean motility score of 113.
The molecule `C[C@@H]1[C@H](O)[C@@H](C)/C=C/C=C/C=C/C=C/C=C/C=C/C=C/[C@H](O[C@@H]2O[C@H](C)[C@@H](O)[C@H](N)[C@@H]2O)C[C@@H]2O[C@](O)(C[C@@H](O)C[C@@H](O)[C@H](O)CC[C@@H](O)C[C@@H](O)CC(=O)O[C@H]1C)C[C@H](O)[C@H]2C(=O)O` [amphotericin B] displayed a mean motility score of 656.
Molecule `NCC[C@H](O)C(=O)N[C@@H]1C[C@H](N)[C@@H](O[C@H]2O[C@H](CN)[C@@H](O)[C@H](O)[C@H]2O)[C@H](O)[C@H]1O[C@H]1O[C@H](CO)[C@@H](O)[C@H](N)[C@H]1O.O=S(=O)(O)O` [amikacin sulfate] came in with a mean motility score of 3880.
On to `NC(=O)OCC(COC(N)=O)c1ccccc1` [felbamate], for which the mean motility score stood at 5470.
With `OC(CCCN1CCCCC1)(c1ccccc1)c1ccccc1` [diphenidol] the figure was 1940.
For the molecule `CC(=O)Nc1c(I)c(NC(C)=O)c(I)c(C(=O)O)c1I` [diatrizoic acid], the mean motility score amounted to 1110.
The molecule `N[C@@H](Cc1cc(I)c(Oc2ccc(O)c(I)c2)c(I)c1)C(=O)O` [liothyronine] displayed a mean motility score of 1020.
The molecule `Cc1ccccc1C(OCCN(C)C)c1ccccc1.Cl` (stereo not given) [orphenadrine hydrochloride] displayed a mean motility score of 1810.
Molecule `c1cnc(N2CCN(Cc3ccc4c(c3)OCO4)CC2)nc1` [piribedil] came in with a mean motility score of 1950.
The molecule `NS(=O)(=O)Cc1noc2ccccc12` [zonisamide] gave a mean motility score of 2960.
`COC(=O)C1=C(C)NC(C)=C(C(=O)OCCN(C)Cc2ccccc2)C1c1cccc([N+](=O)[O-])c1` (stereo not given) [nicardipine] came in with a mean motility score of 0.
The molecule `COc1ccc(/C=C/C(=O)Nc2ccccc2C(=O)O)cc1OC` [tranilast] displayed a mean motility score of 1720.
Take `NC(N)=O` [urea]: the mean motility score stood at 4760.
The molecule `C=C[C@H]1CN2CC[C@H]1C[C@@H]2[C@@H](O)c1ccnc2ccc(OC)cc12` [quinidine] had a mean motility score of 1610.
`COc1ccc(CCN(C)CCCC(C#N)(c2ccc(OC)c(OC)c2)C(C)C)cc1OC` (stereo not given) [verapamil] displayed a mean motility score of 3440.
With `C(=C\c1ccccc1)/CN1CCN(C(c2ccccc2)c2ccccc2)CC1` [cinnarizine], the mean motility score was 1640.
The molecule `C[C@@H]1C[C@H]2[C@@H]3CCC4=CC(=O)C=C[C@]4(C)[C@@]3(F)[C@@H](O)C[C@]2(C)[C@@]1(O)C(=O)CO` [dexamethasone] showed a mean motility score of 1780.
In turn, `COCCCC/C(=N\OCCN)c1ccc(C(F)(F)F)cc1` [fluvoxamine] registered a mean motility score of 2670.
With `COc1cc2c(Nc3ccc(Br)cc3F)ncnc2cc1OCC1CCN(C)CC1` [vandetanib], the mean motility score turned out to be 0.
`COc1cc2c(Oc3ccc4[nH]c(C)cc4c3F)ncnc2cc1OCCCN1CCCC1` [cediranib] showed a mean motility score of 0.
`Cc1ncc([N+](=O)[O-])n1CC(C)O` (stereo not given) [secnidazole] registered a mean motility score of 2540.

These data come from the supplement of paper PMC10503962.
